The text below walks through data of PubChem BioAssay (Tox21).

Values without a mark were called inactive. Records with an inconclusive call do not appear. Active and inactive are the calls of the source. Unless noted, the call rests on the fitted dose curve; in most records, active means well fitted curve in the direction sought with a large enough effect in the repeat runs; inconclusive means weak or mixed curves; inactive means no such curve, though single readings can be large; an effect the other way counts as inactive or inconclusive.

The nature of experiment [1]: qHTS assay to identify small molecule antagonists of the estrogen related receptor (ERR) signaling pathway from Tox21 library - cell viability counter screen (AID 1224834). Further: nearly all actives have a fitted effect of over 30% in size. Put shortly:
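ERR reporter cells were plated 6 h before compound addition, then exposed to test compounds in DMSO for 17.5 h at 37 C. Viability was read as CellTiter-Fluor fluorescence after a 30-minute incubation at 37 C.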
On the technique in general: Quantitative high-throughput screening tests each substance at several concentrations.

Experiment [2] deals with Luciferin 4-monooxygenase (Photinus pyralis) (UniProt P08659). Nature of the experiment: qHTS assay to identify small molecule inhibitors of firefly luciferase (AID 1224835). Further: nearly all actives have a fitted effect of over 25% in size. Put shortly:
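Inhibition of purified Photinus luciferase is measured by luminescence. Substrate levels (D-luciferin, ATP) sit at their KM values. Each compound is tested in a concentration series.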

The nature of experiment [3]: qHTS assay to identify small molecule agonists of the constitutive androstane receptor (CAR) signaling pathway - cell viability counter screen (AID 1224836). Further: nearly all actives have a fitted effect of over 45% in size. Put shortly: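 Double-stable HepG2 hepatoma cells (hCAR plus CYP2B6-2.2kb) are treated for 23 h at 37 C with test compounds in 15-point concentration series. PK11195 at 0.75 uM final is co-added. Cell viability is quantified by CellTiter-Fluor.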

The nature of experiment [4]: qHTS assay to identify small molecule antagonists of the constitutive androstane receptor (CAR) signaling pathway - cell viability counter screen (AID 1224837). Further: nearly all actives have a fitted effect of over 45% in size. Put shortly:
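HepG2 cells stably expressing hCAR and a CYP2B6-2.2kb reporter were plated and pre-incubated 4 hr at 37 C/5% CO2, then given compounds at 15 concentrations plus 50 nM CITCO (final). After 23 hr, viability was read by CellTiter-Fluor fluorescence.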

Experiment [5] deals with Nuclear receptor subfamily 1 group I member 3 (Homo sapiens) (UniProt Q14994). Put plainly: qHTS assay to identify small molecule antagonists of the constitutive androstane receptor (CAR) signaling pathway (AID 1224838). Further: nearly all actives have a fitted effect of over 40% in size. Put shortly:
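HepG2 cells stably co-transfected with hCAR and a CYP2B6-2.2kb luciferase reporter were seeded 4 h before compound addition at 15 concentrations. Cells were stimulated with 50 nM CITCO (final) for 24 h at 37 C; luciferase luminescence was then read.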

The target is the same in experiment [6]. Nature of the experiment: qHTS assay to identify small molecule agonists of the constitutive androstane receptor (CAR) signaling pathway (AID 1224839).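 Further: HepG2 cells stably carrying human CAR and a CYP2B6 luciferase reporter; nearly all actives have a fitted effect of over 15% in size.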 The procedure, abridged: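 Readout: firefly luciferase luminescence via ONE-Glo. System: HepG2 double-stable for hCAR and CYP2B6-2.2kb. Conditions: 15-point compound titration, PK11195 at 0.75 uM final, 24 h incubation.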

Experiment [7] can be described thus: qHTS assay to identify small molecule antagonists of the estrogen related receptor signaling pathway with the pleiotropic PPARgamma coactivator (PGC) from Tox21 10K library - cell viability counter screen (AID 1224840; active means well fitted cell-killing curve with a large enough effect in the repeat runs, not every such curve was filed as active; further: nearly all actives have a fitted effect of over 40% in size). The procedure, abridged:
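PGC/ERR cells were seeded at 2,000 cells/well and left 6 hours at 37 C/5% CO2 before pin-tool addition of compounds in DMSO. After 17.5 hours at 37 C, CellTiter-Fluor was added and fluorescence read 30 minutes later.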

The nature of experiment [8]: qHTS assay to identify small molecule antagonists of the estrogen related receptor signaling pathway with the pleiotropic PPARgamma coactivator (PGC) from Tox21 10K library (AID 1224841; call rule not given here; further: actives are mostly falling curves and most rising ones were filed inactive; nearly all actives have a fitted effect of over 50% in size). Put shortly:
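PGC/ERR reporter cells were seeded at 2,000 cells/well and held 6 hours at 37 C/5% CO2 before pin-tool addition of compounds in DMSO. After 18 hours at 37 C, One-Glo was added and luminescence read after 30 minutes at room temperature.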

The target in experiment [9] is Thyrotropin receptor (Homo sapiens) (UniProt P16473). Nature of the experiment: qHTS assay to identify small molecule agonists of the thyroid stimulating hormone receptor (TSHR) signaling pathway (AID 1224843; calls by dose curve; further: nearly all actives have a fitted effect of over 45% in size). Put shortly:
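Screening of the Tox21 10K collection used HEK293 cells engineered with TSHR at 800 cells per well. After a 30-min room-temperature compound exposure, HTRF cAMP reagents were added and fluorescence recorded 1 h later.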

Experiment [10] is described as follows: qHTS assay to identify small molecule agonists of the hypoxia (HIF-1) signaling pathway - cell viability counter screen (AID 1224844; calls by dose curve; further: nearly all actives have a fitted effect of over 50% in size). Put shortly:
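HRE-bla ME-180 cells in medium with 0.5% dialyzed FBS were preincubated 5 hrs at 37C, exposed to compounds for 17 hrs, then viability was read as CellTiter-Glo luminescence after 30 min at room temperature, in the reporter wells.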

A short description of experiment [11]: qHTS assay to identify small molecule agonists of H2AX (AID 1224845; active means well fitted activation curve with a large enough effect in the signal ratio in the repeat runs, not every such curve was filed as active; the % refers to the signal ratio). Put shortly:
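Phospho-H2AX Ser139 measured by HTRF (ex 320 nm; em 665 and 620 nm) after 24 hr antibody incubation. Compounds, 15 concentrations, 0.76% DMSO, were applied to CHO-K1 cells for 3hr at 37C before lysis.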

The nature of experiment [12]: qHTS assay to identify small molecule agonists of the hypoxia (HIF-1) signaling pathway (AID 1224846; active means well fitted activation curve with a large enough effect in the signal ratio in the repeat runs, not every such curve was filed as active; the % refers to the signal ratio). Put shortly:
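HRE-bla ME-180 cells (beta-lactamase reporter under hypoxia response element) were plated at 2,000 cells/well in medium with 0.5% dialyzed FBS, rested 5 hrs, then given compounds in DMSO for 17 hrs at 37C, 5% CO2. Reporter induction was read with CCF4-AM FRET substrate.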

Experiment [13] in a line: qHTS assay to identify small molecule agonists of H2AX - cell viability counter screen (AID 1224847; calls by dose curve;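 further: wild-type CHO-K1 cells; top concentration of the series differs between compounds; nearly all actives have a fitted effect of over 30% in size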). Put shortly:
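For this counter screen, overnight-attached CHO-K1 cells received test compounds (15 concentrations, 0.76% DMSO final); 3 hr later at 37C, CellTiter-Glo reagent was added and luminescence recorded after 30 min at room temperature.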

Experiment [14] can be described thus: qHTS assay to identify small molecule agonists of the estrogen related receptor (ERR) signaling pathway from Tox21 library (AID 1224849; calls by dose curve; further: nearly all actives have a fitted effect of over 15% in size). To be noted: ERR reporter cell line, ONE-Glo luciferase, 18 h; at 92.4 µM (top of the series) unless noted. The procedure, abridged:
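ERR reporter cell line (NTP) seeded, rested 6 h at 37 C/5% CO2, then pinned with Tox21 compounds in DMSO. After 18 h at 37 C, ONE-Glo luciferase luminescence was read following 30 min at room temperature.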

Experiment [15] can be described thus: qHTS RealTime-Glo MT Cell Viability Assay in HepG2 cells - 24 hour (AID 1224867). Further: nearly all actives have a fitted effect of over 50% in size. The procedure, abridged:
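qHTS, HepG2, 600 cells/well, RealTime-Glo (NanoLuc + prosubstrate) added with cells; 5 h preincubation; DMSO compound addition; 37 C; luminescence at 0/8/16/24/32/40 h.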

A short description of experiment [16]: qHTS RealTime-Glo MT Cell Viability Assay in HEK293 cells - 32 hour (AID 1224868). Further: top concentration of the series differs between compounds; nearly all actives have a fitted effect of over 50% in size. The procedure, abridged: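 Assay medium contained NanoLuc luciferase plus cell-permeant prosubstrate, added with HEK293 cells at 600 cells/well. After 5 h at 37 C/5% CO2 compounds were added; plates stayed at 37 C for 40 h with serial luminescence reads.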
Experiment [17] in a line: A CellTox Green Cytotoxicity Assay to monitor cytotoxicity in HEK293 cells - 0 hour (AID 1224869). Further: nearly all actives have a fitted effect of over 50% in size. Further: potency means the concentration at half of the fitted maximal effect. The procedure, abridged:
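HEK293 cells premixed with CellTox Green dye were seeded at 600 cells/well and left 5 h at 37 C/5% CO2 before pin transfer of 23 nL compound in DMSO. Fluorescence from dye bound to dead-cell DNA was read during 40 h treatment.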

Experiment [18] is described as follows: qHTS assay to identify small molecule agonists of the estrogen related receptor signaling pathway with the pleiotropic PPARgamma coactivator (PGC) from Tox21 10K library (AID 1224842). Further: nearly all actives have a fitted effect of over 15% in size. The procedure, abridged: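 Luminescence from One-Glo (30 min, room temperature) measured after PGC/ERR cells had 18 h at 37 C with pinned compound (23 nL in DMSO). Cells had been seeded at 2,000 per well and pre-incubated 6 h.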

Experiment [19] can be described thus: qHTS assay to identify small molecule antagonists of the estrogen related receptor (ERR) signaling pathway from Tox21 library (AID 1224848). Further: nearly all actives have a fitted effect of over 50% in size. The procedure, abridged:
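Antagonist-mode screen of the Tox21 10K library in an NTP-provided ERR reporter cell line; 18 h compound exposure at 37 C, luminescence measured with ONE-Glo.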
On the % scale 0 is the no-effect control and ±100 the full control effect.

Chain of Nuclear receptor subfamily 1 group I member 3 (Homo sapiens) (Q14994 whole entry, looked up): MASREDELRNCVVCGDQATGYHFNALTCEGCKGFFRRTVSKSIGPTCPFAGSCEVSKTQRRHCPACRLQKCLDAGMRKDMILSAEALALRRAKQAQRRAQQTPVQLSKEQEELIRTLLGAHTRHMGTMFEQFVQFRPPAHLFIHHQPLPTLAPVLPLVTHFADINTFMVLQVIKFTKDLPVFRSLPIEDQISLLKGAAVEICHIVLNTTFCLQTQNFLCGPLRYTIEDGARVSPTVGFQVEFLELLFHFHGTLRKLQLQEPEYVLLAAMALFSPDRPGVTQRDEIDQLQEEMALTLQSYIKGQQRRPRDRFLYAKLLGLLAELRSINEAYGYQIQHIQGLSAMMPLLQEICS
Chain of Thyrotropin receptor (Homo sapiens) (P16473 whole entry, looked up): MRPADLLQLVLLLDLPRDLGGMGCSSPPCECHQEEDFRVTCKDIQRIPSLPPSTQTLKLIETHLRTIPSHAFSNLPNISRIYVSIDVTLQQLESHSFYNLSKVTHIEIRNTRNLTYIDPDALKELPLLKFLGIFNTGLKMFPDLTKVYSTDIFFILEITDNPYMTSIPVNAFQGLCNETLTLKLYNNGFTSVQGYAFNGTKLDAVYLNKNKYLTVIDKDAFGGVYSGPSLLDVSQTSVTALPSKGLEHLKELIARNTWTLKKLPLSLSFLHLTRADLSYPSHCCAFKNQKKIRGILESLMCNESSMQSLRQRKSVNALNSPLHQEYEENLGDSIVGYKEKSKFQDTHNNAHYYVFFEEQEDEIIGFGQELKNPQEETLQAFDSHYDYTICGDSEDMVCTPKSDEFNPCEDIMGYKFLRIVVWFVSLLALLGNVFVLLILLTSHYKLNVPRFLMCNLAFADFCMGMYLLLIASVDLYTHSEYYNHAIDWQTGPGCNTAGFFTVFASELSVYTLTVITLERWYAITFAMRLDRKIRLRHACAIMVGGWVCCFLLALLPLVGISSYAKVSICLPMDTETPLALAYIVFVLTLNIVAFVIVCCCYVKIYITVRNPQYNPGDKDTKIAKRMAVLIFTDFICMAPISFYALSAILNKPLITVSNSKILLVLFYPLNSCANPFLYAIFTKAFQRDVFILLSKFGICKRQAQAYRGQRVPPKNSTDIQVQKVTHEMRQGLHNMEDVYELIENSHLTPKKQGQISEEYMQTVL
Chain of Luciferin 4-monooxygenase (Photinus pyralis) (P08659 whole entry, looked up): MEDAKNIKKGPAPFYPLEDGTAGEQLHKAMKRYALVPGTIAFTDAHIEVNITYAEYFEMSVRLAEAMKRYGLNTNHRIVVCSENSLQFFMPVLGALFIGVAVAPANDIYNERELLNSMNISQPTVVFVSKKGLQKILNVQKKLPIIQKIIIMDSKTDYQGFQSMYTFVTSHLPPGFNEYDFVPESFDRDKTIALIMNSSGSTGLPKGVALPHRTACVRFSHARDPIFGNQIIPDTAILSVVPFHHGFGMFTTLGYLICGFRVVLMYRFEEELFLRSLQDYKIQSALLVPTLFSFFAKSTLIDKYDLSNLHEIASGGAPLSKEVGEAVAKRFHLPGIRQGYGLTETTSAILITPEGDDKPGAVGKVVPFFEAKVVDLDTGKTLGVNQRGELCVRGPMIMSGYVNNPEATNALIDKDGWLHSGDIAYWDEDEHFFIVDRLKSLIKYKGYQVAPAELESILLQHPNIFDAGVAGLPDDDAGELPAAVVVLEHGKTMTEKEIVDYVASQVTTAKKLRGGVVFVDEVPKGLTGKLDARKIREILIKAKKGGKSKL

As to `CCOc1ccc(C(=O)OCCN(CC)CC)cc1`, the Potency result in experiment [1], in experiment [2], in experiment [3], in experiment [4], in [5] and in [6] was “inactive” each time. For the same compound, the Potency entry in [7], in experiment [8], in experiment [9], in experiment [10], in experiment [13] and in experiment [15] was “inactive” each time. Also, the Potency result in [16] and in experiment [17] was “inactive” each time. Moreover, the compound was called inactive in experiment [11] and in experiment [12]. In experiment [14], the activity change, positive = activation is 1.57% [at 42.5 µM].
For `NC(=O)c1ccc(N)cc1`, the Potency result in [1], in experiment [2], in [3], in experiment [4], in experiment [5] and in experiment [6] was “inactive” throughout. The Potency entry in experiment [7], in [8], in experiment [10], in experiment [13], in experiment [19] and in [15] was “inactive” each time. In addition, the Potency result in experiment [16] and in experiment [17] was “inactive” each time. The outcome in experiment [18], in experiment [11] and in [12] was inactive. In addition, the activity change, positive = activation in experiment [14] is 8.51%.
With `CC(C)c1cc2c(cc1S(=O)(=O)O)[C@@]1(C)CCC[C@@](C)(C(=O)O)[C@@H]1CC2`, the Potency result in [1], in [2], in experiment [3], in experiment [4], in experiment [5] and in [6] was “inactive” each time. Also, the Potency result in experiment [7], in experiment [8], in experiment [9], in [10], in [13] and in experiment [19] was “inactive” in each case. Besides, the Potency entry in [15], in experiment [16] and in [17] was “inactive” in each case. The call in experiment [11] and in [12] was inactive. In addition, the activity change, positive = activation in experiment [14] was 5.5% [at 42.5 µM].
With `CN(C)CCCSc1ccccc1NC(=O)/C=C/c1ccccc1`, the Potency entry in experiment [1], in experiment [2], in [3], in [4], in [5] and in experiment [6] was “inactive” throughout. In addition, the Potency entry in experiment [7], in experiment [8], in experiment [9], in experiment [10], in experiment [13] and in experiment [19] was “inactive” each time. Besides, the Potency result in [15] and in [16] was “inactive” in each case. Moreover, the call in [11] and in experiment [12] was inactive. The activity change, positive = activation in experiment [14] is 9.36% [at 42.5 µM]. For the same compound, the Potency in [17] is 16.9 µM (active).
Turning to `CCc1cccc2c(CCO)c[nH]c12`, the Potency entry in [1], in experiment [2], in experiment [3], in experiment [4], in [5] and in experiment [6] was “inactive” in each case. Further, the Potency result in experiment [7], in experiment [8], in experiment [9], in experiment [10], in experiment [13] and in experiment [19] was “inactive” throughout. Further, the Potency result in experiment [15] and in experiment [17] was “inactive” throughout. Further, the outcome in [11] and in experiment [12] was inactive. Moreover, the activity change, positive = activation in experiment [14] is 6.5% [at 42.5 µM].
Turning to `O=C(O)CCCc1ccccc1`, the Potency result in experiment [1], in experiment [2], in [3], in [4], in experiment [5] and in experiment [6] was “inactive” each time. Also, the Potency result in experiment [7], in experiment [8], in [9], in experiment [10], in [13] and in experiment [19] was “inactive” each time. In addition, the Potency result in experiment [15], in experiment [16] and in [17] was “inactive” each time. For the same compound, the compound was classed as inactive in [18] and in [11]. For the same compound, the activity change, positive = activation in [14] is 7.78% [at 42.5 µM].
With `C=C(C)CS(=O)(=O)O`, the Potency entry in [1], in experiment [2], in experiment [3], in [5], in experiment [6] and in experiment [7] was “inactive” in each case. Further, the Potency entry in [8], in [9], in [10], in [13], in experiment [19] and in [15] was “inactive” each time. The Potency result in [17] was “inactive”. Besides, the compound was called inactive in experiment [18], in [11] and in experiment [12]. Besides, the activity change, positive = activation in [14] was 0.527%.
Consider `Oc1ccc(C2CNCCc3c2cc(O)c(O)c3Cl)cc1` (centres undefined), for which the Potency result in experiment [1], in [2], in experiment [3], in experiment [4], in experiment [5] and in [6] was “inactive” throughout. The Potency result in experiment [7], in [9], in experiment [10], in [13], in [15] and in experiment [17] was “inactive” in each case. In experiment [12], the result was inactive.
In the case of `O=C1CC2CC1C1CCCC21` (centres undefined), the Potency entry in experiment [1], in experiment [2], in experiment [3], in experiment [5], in [6] and in [7] was “inactive” each time. Moreover, the Potency result in experiment [8], in experiment [9], in experiment [10], in experiment [13], in experiment [19] and in [15] was “inactive” in each case. The outcome in experiment [18], in [11] and in experiment [12] was inactive. The activity change, positive = activation in [14] was -0.257%.
In the case of `CC(C)(O)C(=O)c1ccccc1`, the Potency entry in experiment [1], in experiment [2], in experiment [3], in experiment [5], in [6] and in experiment [7] was “inactive” throughout. In addition, the Potency entry in [8], in experiment [9], in experiment [10], in [13], in [19] and in experiment [15] was “inactive” throughout. Further, in [17], the Potency result was “inactive”. The compound was classed as inactive in experiment [18], in [11] and in [12]. Besides, the activity change, positive = activation in experiment [14] is 0.982%.
